# The supplement of paper PMC8728848
# Many of the other results were omitted from the sample, so the strongest signals are more common in it than they were.
# Tests used:
# Assay in all cases: glycan array binding signal (z-score within array); higher = stronger binding
# Details in all cases: glycan notation: IUPAC condensed, linker removed
# [1] = molecular target: Fuc(a1-2)Gal(b1-3)GalNAc(a1-3)[Fuc(a1-2)]Gal(b1-4)GlcNAc
# Summary of the method: (§1)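 The binding signal is a Z-score computed within each array. Data were drawn from 3228 arrays in the Consortium for Functional Glycomics database, restricted to those with a known protein sequence. Scores were averaged over arrays of the same protein sequence at different concentrations or buffers, and over linkers, and negative values can be taken as non-binding.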
# [2] = molecular target: Fuc(a1-2)Gal(b1-3)GlcNAc(b1-3)[Gal(b1-4)GlcNAc(b1-6)]Gal(b1-4)Glc
# Summary of the method: as §1
# [3] = molecular target: Fuc(a1-2)Gal(b1-3)[Fuc(a1-4)]GlcNAc(b1-2)Man(a1-3)[Fuc(a1-2)Gal(b1-3)[Fuc(a1-4)]GlcNAc(b1-2)Man(a1-3)]Man(b1-4)GlcNAc(b1-4)GlcNAc
# Summary of the method: as §1
# [4] = molecular target: Fuc(a1-2)Gal(b1-4)Glc
# Summary of the method: as §1
# [5] = molecular target: Fuc(a1-2)Gal(b1-4)GlcNAc(b1-6)GalNAc
# Summary of the method: as §1
# [6] = molecular target: Fuc(a1-2)Gal(b1-4)[Fuc(a1-3)]GlcNAc
# Summary of the method: as §1
# [7] = molecular target: Fuc(a1-2)Gal3S(b1-4)GlcNAc
# Summary of the method: as §1
# [8] = molecular target: Fuc(a1-2)[GalNAc(a1-3)]Gal(b1-4)GlcNAc(b1-2)Man(a1-3)[Fuc(a1-2)[GalNAc(a1-3)]Gal(b1-4)GlcNAc(b1-2)Man(a1-6)]Man(b1-4)GlcNAc(b1-4)[Fuc(a1-6)]GlcNAc
# Summary of the method: as §1
# [9] = molecular target: Fuc(a1-2)[GalNAc(a1-3)]Gal(b1-4)GlcNAc(b1-3)Gal(b1-4)GlcNAc
# Summary of the method: as §1
# [10] = molecular target: Fuc(a1-2)[GalNAc(a1-3)]Gal(b1-4)[Fuc(a1-3)]GlcNAc
# Summary of the method: as §1
# [11] = molecular target: Fuc(a1-3)[Gal(b1-4)]GlcNAc(b1-3)Gal(b1-4)[Fuc(a1-3)]GlcNAc
# Summary of the method: as §1
# [12] = molecular target: Fuc(a1-3)[Gal(b1-4)]GlcNAc6S
# Summary of the method: as §1
# [13] = molecular target: Gal(a1-3)Gal(b1-3)GlcNAc(b1-2)Man
# Summary of the method: as §1
# [14] = molecular target: Gal(b1-3)GlcNAc(a1-3)Gal(b1-4)GlcNAc
# Summary of the method: as §1
# [15] = molecular target: Gal(b1-3)GlcNAc(b1-3)Gal(b1-4)GlcNAc
# Summary of the method: as §1
# [16] = molecular target: Gal(b1-4)GlcNAc(b1-3)Gal(b1-3)GlcNAc
# Summary of the method: as §1
# [17] = molecular target: Gal(b1-4)GlcNAc(b1-3)Gal(b1-4)GlcNAc(b1-3)Gal(b1-4)GlcNAc(b1-3)Gal(b1-4)GlcNAc(b1-3)Gal(b1-4)GlcNAc(b1-2)Man(a1-3)[Gal(b1-4)GlcNAc(b1-3)Gal(b1-4)GlcNAc(b1-3)Gal(b1-4)GlcNAc(b1-3)Gal(b1-4)GlcNAc(b1-3)Gal(b1-4)GlcNAc(b1-2)Man(a1-6)]Man(b1-4)GlcNAc(b1-4)[Fuc(a1-6)]GlcNAc
# Summary of the method: as §1
# [18] = molecular target: Gal(b1-4)GlcNAc(b1-3)Gal(b1-4)[Fuc(a1-3)]GlcNAc(b1-3)Gal(b1-4)[Fuc(a1-3)]GlcNAc
# Summary of the method: as §1
# [19] = molecular target: Gal3S(b1-3)[Fuc(a1-4)]GlcNAc
# Summary of the method: as §1
# [20] = molecular target: Gal4S(b1-4)GlcNAc
# Summary of the method: as §1
# [21] = molecular target: Gal6S(b1-4)GlcNAc
# Summary of the method: as §1
# [22] = molecular target: GalNAc(a1-3)GalNAc(b1-3)Gal(a1-4)Gal(b1-4)GlcNAc
# Summary of the method: as §1
# [23] = molecular target: GalNAc(b1-4)GlcNAc
# Summary of the method: as §1
# [24] = molecular target: GalNAc(b1-4)GlcNAc(b1-2)Man(a1-3)[GalNAc(b1-4)GlcNAc(b1-2)Man(a1-6)]Man(b1-4)GlcNAc(b1-4)GlcNAc
# Summary of the method: as §1
# [25] = molecular target: GalNAc3S(b1-4)GlcNAc3S
# Summary of the method: as §1
# [26] = molecular target: Glc(a1-6)Glc(a1-6)Glc
# Summary of the method: as §1
# [27] = molecular target: GlcNAc(b1-2)Gal(b1-3)GalNAc
# Summary of the method: as §1
# [28] = molecular target: GlcNAc(b1-2)[GlcNAc(b1-4)]Man(a1-3)[GlcNAc(b1-2)Man(a1-6)]Man(b1-4)GlcNAc(b1-4)GlcNAc
# Summary of the method: as §1
# [29] = molecular target: GlcNAc(b1-3)Gal(b1-4)GlcNAc(b1-3)Gal(b1-4)GlcNAc(b1-3)Gal(b1-4)GlcNAc(b1-3)Gal(b1-4)GlcNAc(b1-2)Man(a1-3)[GlcNAc(b1-3)Gal(b1-4)GlcNAc(b1-3)Gal(b1-4)GlcNAc(b1-3)Gal(b1-4)GlcNAc(b1-3)Gal(b1-4)GlcNAc(b1-2)Man(a1-6)]Man(b1-4)GlcNAc(b1-4)[Fuc(a1-6)]GlcNAc
# Summary of the method: as §1
# [30] = molecular target: GlcNAc(b1-3)Gal(b1-4)GlcNAc(b1-3)Gal(b1-4)GlcNAc(b1-3)GalNAc
# Summary of the method: as §1
# [31] = molecular target: GlcNAc(b1-3)[GlcNAc(b1-6)]GalNAc
# Summary of the method: as §1
# [32] = molecular target: GlcNAc(b1-4)GlcNAc(b1-4)GlcNAc(b1-4)GlcNAc(b1-4)GlcNAc(b1-4)GlcNAc
# Summary of the method: as §1
# [33] = molecular target: Kdn(a2-6)Gal(b1-4)GlcNAc
# Summary of the method: as §1
# [34] = molecular target: Man(a1-2)Man(a1-2)Man(a1-3)Man
# Summary of the method: as §1
# [35] = molecular target: Man(a1-2)Man(a1-3)[Man(a1-2)Man(a1-6)]Man
# Summary of the method: as §1
# [36] = molecular target: Man(a1-3)[Man(a1-6)]Man(a1-6)[Man(a1-3)]Man(b1-4)GlcNAc(b1-4)GlcNAc
# Summary of the method: as §1
# [37] = molecular target: MurNAc(b1-4)GlcNAc
# Summary of the method: as §1
# [38] = molecular target: Neu5Ac(a2-3)Gal(b1-4)GlcNAc(b1-2)Man(a1-3)[GlcNAc(b1-4)][Neu5Ac(a2-3)Gal(b1-4)GlcNAc(b1-2)Man(a1-6)]Man(b1-4)GlcNAc(b1-4)GlcNAc
# Summary of the method: as §1
# [39] = molecular target: Neu5Ac(a2-3)Gal(b1-4)GlcNAc(b1-3)Gal(b1-4)GlcNAc
# Summary of the method: as §1
# [40] = molecular target: Neu5Ac(a2-3)Gal(b1-4)GlcNAc(b1-3)Gal(b1-4)GlcNAc(b1-3)[Neu5Ac(a2-3)Gal(b1-4)GlcNAc(b1-3)Gal(b1-4)GlcNAc(b1-6)]GalNAc
# Summary of the method: as §1
# [41] = molecular target: Neu5Ac(a2-3)Gal(b1-4)GlcNAc(b1-3)[Neu5Ac(a2-3)Gal(b1-4)GlcNAc(b1-6)]GalNAc
# Summary of the method: as §1
# [42] = molecular target: Neu5Ac(a2-3)Gal(b1-4)[Fuc(a1-3)]GlcNAc(b1-3)GalNAc
# Summary of the method: as §1
# [43] = molecular target: Neu5Ac(a2-6)Gal(b1-4)GlcNAc(b1-2)Man(a1-3)Man(b1-4)GlcNAc(b1-4)GlcNAc
# Summary of the method: as §1
# [44] = molecular target: Neu5Ac(a2-6)Gal(b1-4)GlcNAc(b1-2)Man(a1-3)[Gal(b1-4)GlcNAc(b1-2)Man(a1-6)]Man(b1-4)GlcNAc(b1-4)GlcNAc
# Summary of the method: as §1
# [45] = molecular target: Neu5Ac(a2-6)Gal(b1-4)GlcNAc(b1-2)[Neu5Ac(a2-6)Gal(b1-4)GlcNAc(b1-4)]Man(a1-3)[GlcNAc(b1-4)][Neu5Ac(a2-6)Gal(b1-4)GlcNAc(b1-2)[Neu5Ac(a2-6)Gal(b1-4)GlcNAc(b1-6)]Man(a1-6)]Man(b1-4)GlcNAc(b1-4)GlcNAc
# Summary of the method: as §1
# [46] = molecular target: Neu5Ac(a2-6)Gal(b1-4)GlcNAc(b1-2)[Neu5Ac(a2-6)Gal(b1-4)GlcNAc(b1-6)]Man(a1-6)[Neu5Ac(a2-6)Gal(b1-4)GlcNAc(b1-2)Man(a1-3)][GlcNAc(b1-4)]Man(b1-4)GlcNAc(b1-4)GlcNAc
# Summary of the method: as §1
# [47] = molecular target: Neu5Ac(a2-6)Gal(b1-4)GlcNAc(b1-3)Gal(b1-4)GlcNAc
# Summary of the method: as §1
# [48] = molecular target: Neu5Ac(a2-6)Gal(b1-4)GlcNAc(b1-3)Gal(b1-4)GlcNAc(b1-3)[Neu5Ac(a2-6)Gal(b1-4)GlcNAc(b1-3)Gal(b1-4)GlcNAc(b1-6)]GalNAc
# Summary of the method: as §1
# [49] = molecular target: Neu5Ac(a2-6)Gal(b1-4)GlcNAc(b1-6)[Gal(b1-3)GlcNAc(b1-3)]Gal(b1-4)Glc
# Summary of the method: as §1
# [50] = molecular target: Neu5Ac(a2-8)Neu5Ac(a2-8)Neu5Ac
# Summary of the method: as §1
# [51] = molecular target: Neu5Gc(a2-8)Neu5Gc(a2-6)Gal(b1-4)GlcNAc
# Summary of the method: as §1
binder,measurement,setting,value
"EfCBM33A (Enterococcus faecalis), Q838S1 (protein) MKKSLLTIVLAFSFVLGGAALAPTVSEAHGYVASPGSRAFFGSSAGGNLNTNVGRAQWEPQSIEAPKNTFITGKLASAGVSGFEPLDEQTATRWHKTNITTGPLDITWNLTAQHRTASWDYYITKNGWNPNQPLDIKNFDKIASIDGKQEVPNKVVKQTINIPTDRKGYHVIYAVWGIGDTVNAFYQAIDVNIQ",glycan array binding signal (z-score),[1],-0.436
same,glycan array binding signal (z-score),[2],-0.026
same,glycan array binding signal (z-score),[3],0.371
same,glycan array binding signal (z-score),[4],0.342
same,glycan array binding signal (z-score),[5],1.05
same,glycan array binding signal (z-score),[6],0.633
same,glycan array binding signal (z-score),[7],0.017
same,glycan array binding signal (z-score),[8],-0.321
same,glycan array binding signal (z-score),[9],0.048
same,glycan array binding signal (z-score),[10],-1.09
same,glycan array binding signal (z-score),[11],0.008
same,glycan array binding signal (z-score),[12],0.882
same,glycan array binding signal (z-score),[13],1.41
same,glycan array binding signal (z-score),[14],0.358
same,glycan array binding signal (z-score),[15],2.06
same,glycan array binding signal (z-score),[16],-0.608
same,glycan array binding signal (z-score),[17],8.45
same,glycan array binding signal (z-score),[18],0.067
same,glycan array binding signal (z-score),[19],2.81
same,glycan array binding signal (z-score),[20],-1.18
same,glycan array binding signal (z-score),[21],0.105
same,glycan array binding signal (z-score),[22],-0.606
same,glycan array binding signal (z-score),[23],1.05
same,glycan array binding signal (z-score),[24],3.54
same,glycan array binding signal (z-score),[25],0.074
same,glycan array binding signal (z-score),[26],0.821
same,glycan array binding signal (z-score),[27],-0.504
same,glycan array binding signal (z-score),[28],0.123
same,glycan array binding signal (z-score),[29],4.24
same,glycan array binding signal (z-score),[30],0.242
same,glycan array binding signal (z-score),[31],-0.941
same,glycan array binding signal (z-score),[32],0.083
same,glycan array binding signal (z-score),[33],0.328
same,glycan array binding signal (z-score),[34],-0.162
same,glycan array binding signal (z-score),[35],0.783
same,glycan array binding signal (z-score),[36],0.455
same,glycan array binding signal (z-score),[37],0.631
same,glycan array binding signal (z-score),[38],0.122
same,glycan array binding signal (z-score),[39],-0.177
same,glycan array binding signal (z-score),[40],7.32
same,glycan array binding signal (z-score),[41],3.14
same,glycan array binding signal (z-score),[42],2.79
same,glycan array binding signal (z-score),[43],2.04
same,glycan array binding signal (z-score),[44],0.519
same,glycan array binding signal (z-score),[45],2.16
same,glycan array binding signal (z-score),[46],0.103
same,glycan array binding signal (z-score),[47],2.76
same,glycan array binding signal (z-score),[48],0.687
same,glycan array binding signal (z-score),[49],-0.451
same,glycan array binding signal (z-score),[50],0.016
same,glycan array binding signal (z-score),[51],-0.736
